Rows were chosen to be rich in hits. Some 28% of all compounds tested hit in one or more screens of this group.
CYP2C19 activ: increases human CYP2C19 enzyme activity; P33261; recombinant CYP2C19, luciferin-H EGE luminescence; active compounds read high; 0 = fully inhibited enzyme, 1 = untreated enzyme; activation factor at 5 µM; 96,000 tested, under 10 active; AID 1025;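 active = activation factor of at least 2 at 5 µM in the primary screen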;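 also: 0 = wells with 2.5 mM tranylcypromine and 1 = vehicle-only wells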
CYP2C9 inhib: inhibitors of human CYP2C9. 96,000 compounds, 20% hits. inhibition, % at 5 µM. CYP2C9 Supersomes, luciferin-H conversion, luminescence;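 active = blocking of liver enzyme CYP2C9 beyond about 50% at 5 µM, limit read from the data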
Target sequence (P11712 whole entry, looked up): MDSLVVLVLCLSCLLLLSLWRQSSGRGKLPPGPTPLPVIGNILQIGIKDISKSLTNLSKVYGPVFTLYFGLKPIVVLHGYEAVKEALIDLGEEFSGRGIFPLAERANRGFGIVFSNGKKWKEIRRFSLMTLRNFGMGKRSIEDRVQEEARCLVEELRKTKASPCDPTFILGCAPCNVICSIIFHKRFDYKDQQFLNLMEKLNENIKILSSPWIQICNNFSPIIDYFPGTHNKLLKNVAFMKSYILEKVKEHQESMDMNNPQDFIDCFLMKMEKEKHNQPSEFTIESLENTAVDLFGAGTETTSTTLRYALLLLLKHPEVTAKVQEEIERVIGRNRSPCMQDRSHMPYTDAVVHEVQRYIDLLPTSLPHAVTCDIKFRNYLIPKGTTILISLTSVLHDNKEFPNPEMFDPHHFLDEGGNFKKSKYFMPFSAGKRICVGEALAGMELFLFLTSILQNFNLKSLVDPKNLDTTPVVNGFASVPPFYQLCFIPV
hDAT+cocaine: changed human dopamine transporter uptake under cocaine IC80; LLC-PK1 hDAT cells, [14C]-dopamine uptake with cocaine IC80; actives deviate in either direction; 110,000 compounds, 1.3% hits; Q01959; AID 449768; B-score at 10 µM;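 active = Z score or B-score, a plate-position-corrected score, falls beyond the plate's 99.7% confidence bounds, in either direction; inactive = both scores lie inside the 99.7% bounds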;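 also: scored against the spread of the other compound wells on the same plate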
D1 allo mod: allosterically modulates the human D1 dopamine receptor; B-score at 10 µM; 58,000 compounds, 5.9% hits; P21728; HEK293 D1, CRE-luciferase, dopamine EC30 potentiation; actives deviate in either direction;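 active = luminescence count or its row- and column-corrected plate score outside the 99.7% band of the plate's sample wells, on either side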
CYP2C9 activ: increases human cytochrome P450 2C9 activity. 96,000 compounds, 1.4% hits. recombinant CYP2C9, luciferin-H conversion, luminescence; active compounds read high; factor 1 = untreated enzyme, 0 = blocked. activation factor at 5 µM. P11712. AID 1024;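 active = activation factor of 2 or more for CYP2C9 at a 5 µM dose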;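 also: 0 = sulfaphenazole-blocked wells and 1 = vehicle-only wells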
CYP2C19 inh: blocks human cytochrome P450 2C19; CYP2C19 Supersomes, luciferin-H EGE luminescence, 30 min; inhibition, % at 5 µM; 96,000 compounds, 21% hits;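 active = CYP2C19 inhibition above a set limit at 5 µM in the primary screen, cut at about 50% in these data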;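 also: plate controls were negative control wells for no effect and 2.5 mM tranylcypromine positive control for full effect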
* marks the source's active call; other numbers are inactive results; / = no result given.

SMILES	CYP2C19 activ	CYP2C9 inhib	hDAT+cocaine	D1 allo mod	CYP2C9 activ	CYP2C19 inh
Cc1ccc(S(=O)(=O)N/N=C2/CC(c3ccccc3)Oc3ccccc32)cc1[N+](=O)[O-] (stereo not given)	0.3	99*	-1.1	/	0	67*
CCOC(=O)C1=C(C)NC(=O)NC1c1c(O)ccc2ccccc12 (stereo not given)	0.1	-5	1.3	0.3	1	86*
O=C(c1ccc(Br)o1)N1CCN(c2ncccn2)CC1	0.8	26	-0.06	/	0.7	17
COc1ccc(-c2cn3c(C)c(C(=O)Nc4cccc(NC(C)=O)c4)sc3n2)cc1	0.4	-8	0.79	0.41	1.1	59*
CCC1=C(OC(=O)N(CC)CC)N2C(=O)OC(=NCC(=O)OC)[C@]2(Cc2ccccc2)[C@H]2C1=CC[C@H]1C(=O)NC(=O)[C@H]12	/	/	-0.52	/	/	/
COc1ccc(COc2cc(-c3cccc(OC)c3)nc3ccc(NC(=O)c4cccnc4)cc23)cc1	/	/	2.7*	/	/	/
COc1cc2c(cc1OC)C(c1cc3cc(OC)c(OC)cc3[nH]c1=O)N(C(=O)C1CC1)CC2 (stereo not given)	0.7	61*	1.3	2.8	0.4	25
CCOC(=O)c1cccc(NC(=O)C2CCCN(S(=O)(=O)c3c(C)nn(C)c3C)C2)c1 (stereo not given)	0.2	93*	3*	-0.17	0.1	83*
CCOC(=O)c1ccccc1NC(=O)CSc1nc2ccccc2n1CC(=O)N1CCCC1	0.2	87*	1.1	3.5	0.1	82*
Cc1ccc(OCC(O)CN2C(=O)NC(C)(C)C2=O)cc1C (stereo not given)	0.2	29	0.17	-0.91	0.7	84*
CCOC(=O)c1c(C)[nH]c(C(=O)CSc2ccccc2)c1C	0.2	96*	-1.9	-2.9*	0	84*
O=C1C(Nc2cccc(O)c2)=C(N2CCCCC2)C(=O)c2ccccc21	0.6	62*	-2.7*	/	0.4	39
CN(C)c1ccc(/C=C(/NC(=O)c2ccccc2)C(=O)N/N=C/c2ccc([N+](=O)[O-])c(O)c2)cc1	1	31	2.1	/	0.7	1
O=C(O)CCc1ccc(-c2ccc(F)cc2)n1CC(=O)O	1.2	-16	-0.02	0.52	1.2	-17
COc1ccccc1-c1nc(-c2ccccn2)no1	0.2	31	0.96	-7.4*	0.7	79*
O=C(O)CC(C(=O)Nc1ccc(Cl)c(Cl)c1)C1CCCO1 (stereo not given)	1	-10	-0.39	/	1.1	5
Cc1cc(C(=O)COC(=O)CCC(=O)c2ccc3c(c2)OCCO3)c(C)n1Cc1ccco1	0.3	68*	0.39	-2.1	0.3	67*
COc1ccc(NC(=S)NC(NC(=O)C(C)C)C(Cl)(Cl)Cl)c([N+](=O)[O-])c1 (stereo not given)	1.1	9	-0.063	/	0.9	-9
CNS(=O)(=O)c1cccc2nsnc12	/	/	/	-0.66	/	/
CCOC(=O)n1c(=O)n(Cc2ccc(Cl)cc2Cl)c2ccccc21	0.4	19	0.34	/	0.8	63*
C=CCN1C(=O)/C(=C2/C(=O)N(CC(=O)O)c3ccccc32)S/C1=N/c1nccs1	1.1	13	/	/	0.9	-10
CCCN(CCC)S(=O)(=O)c1ccc(NC(=O)COc2ccccc2)cc1	0.1	99*	0.34	/	0	87*
O=C1Nc2cc(Cl)cnc2N2CCCC12 (stereo not given)	0.5	83*	0.22	0.029	0.2	46
Cc1cc(C(=O)OCn2nnc3ccccc3c2=O)c(C)n1-c1ccccc1	0.2	84*	-0.29	0.94	0.2	78*
CN1CCN(C(=O)c2ccc3c(=O)n(Cc4ccc(Cl)cc4)c(=S)[nH]c3c2)CC1	0.9	22	1.1	-0.46	0.8	15
SMILES	CYP2C19 activ	CYP2C9 inhib	hDAT+cocaine	D1 allo mod	CYP2C9 activ	CYP2C19 inh
COc1ccc(CCNC(=O)N2c3ccccc3Sc3ccccc32)cc1	/	/	-0.73	/	/	/
O=S(=O)(c1ccc(Cl)c(Cl)c1)c1snnc1-c1ccccc1	0	90*	-0.49	/	0.1	99*
Cc1cccc(OCC(=O)OCC(=O)c2c(N)n(C)c(=O)n(C)c2=O)c1C	1.1	-7	-0.65	/	1.1	-6
CCc1nnc(NC(=O)C2CCC2)s1	1.1	-5	0.85	0.099	1	-5
O=C(CSc1nc2ccccc2[nH]1)c1ccc2c(c1)OCO2	0.1	71*	0.38	-0.13	0.3	92*
Cn1c(=O)n(C)c2cc(NS(=O)(=O)c3ccc4c(c3)CCCC4)ccc21	0	21	-0.38	-0.52	0.8	95*
CCOC(=O)Cn1c(=NC(=O)CSC(C)=O)sc2cc(OC)ccc21	0.9	17	-1.1	-1.2	0.8	10
COCC(C)OC(=O)c1c(N)n(CC(C)C)c2nc3ccccc3nc12 (stereo not given)	0.8	50	0.025	/	0.5	17

High-throughput results from PubChem BioAssay.
